Measured values: PMC5540273 (PLoS ONE, 2017)

How the values were obtained:
Details in all cases: concentration: 1 μM, replicates: in singlicate; n = 1
RIOK1 = tested on: RIOK1
RIOK2 = tested on: RIOK2
RIOK3 = tested on: RIOK3
RIPK1 = tested on: RIPK1
RIPK2 = tested on: RIPK2
RIPK4 = tested on: RIPK4
RIPK5 = tested on: RIPK5
ROCK1 = tested on: ROCK1
ROCK2 = tested on: ROCK2
ROS1 = tested on: ROS1
[1] = tested on: RPS6KA4(Kin.Dom.1-N-terminal)
[2] = tested on: RPS6KA4(Kin.Dom.2-C-terminal)
[3] = tested on: RPS6KA5(Kin.Dom.1-N-terminal)
[4] = tested on: RPS6KA5(Kin.Dom.2-C-terminal)
[5] = tested on: T1, RSK1(Kin.Dom.1-N-terminal)
T1 construct: gene RPS6KA1

[6] = tested on: T2, RSK1(Kin.Dom.2-C-terminal)
T2 construct: gene RPS6KA1

[7] = tested on: T3, RSK2(Kin.Dom.1-N-terminal)
T3 construct: gene RPS6KA3

[8] = tested on: T4, RSK2(Kin.Dom.2-C-terminal)
T4 construct: gene RPS6KA3

[9] = tested on: T5, RSK3(Kin.Dom.1-N-terminal)
T5 construct: gene RPS6KA2

[10] = tested on: T6, RSK3(Kin.Dom.2-C-terminal)
T6 construct: gene RPS6KA2
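Also: KINOMEscan kinase panel screen.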

| SMILES | %Inh (RIOK1) [%] | %Inh (RIOK2) [%] | %Inh (RIOK3) [%] | %Inh (RIPK1) [%] | %Inh (RIPK2) [%] | %Inh (RIPK4) [%] | %Inh (RIPK5) [%] | %Inh (ROCK1) [%] | %Inh (ROCK2) [%] | %Inh (ROS1) [%] | %Inh [1] [%] | %Inh [2] [%] | %Inh [3] [%] | %Inh [4] [%] | %Inh [5] [%] | %Inh [6] [%] | %Inh [7] [%] | %Inh [8] [%] | %Inh [9] [%] | %Inh [10] [%] |
| --- | --- | --- | --- | --- | --- | --- | --- | --- | --- | --- | --- | --- | --- | --- | --- | --- | --- | --- | --- | --- |
| Cl.Cl.NCC(NC(=O)c1cc(-c2cccnc2)c(-c2ccnc3[nH]ccc23)s1)c1ccccc1 (centres unmarked) [GSK1323434] | 60 | 54 | 57 | 10 | 26 | 16 | 0 | 99.7 | 99.4 | 20 | 58 | 0 | 18 | 57 | 61 | 53 | 29 | 40 | 0 | 0 |
| Nc1cccc(-c2ccc3c(N)n[nH]c3c2)c1 [GSK2193613] | 93.9 | 64 | 55 | 0 | 0 | 49 | 0 | 42 | 48 | 17 | 12 | 8 | 35 | 0 | 13 | 1 | 1 | 6 | 7 | 8 |
| COc1cccc(C2=C(Nc3cccc(O)c3)C(=O)NC2=O)c1 [SB-390771] | 49 | 0 | 17 | 0 | 18 | 22 | 3 | 3 | 5 | 0 | 21 | 0 | 21 | 2 | 84 | 0 | 8 | 28 | 84 | 7 |
| N#Cc1cnc2cc(-c3cnc(CNCCN4CCOCC4)s3)ccc2c1Nc1ccc(Oc2ccccc2)cc1 [GW664114] | 15 | 0 | 29 | 0 | 26 | 21 | 81 | 0 | 2 | 0 | 41 | 0 | 76 | 28 | 91.7 | 32 | 79 | 1 | 78 | 16 |
| COc1cccc2c(-c3ccncc3)c(-c3ccc(F)cc3)nn12 [GW468513] | 32 | 13 | 26 | 0 | 56 | 8 | 0 | 0 | 28 | 0 | 4 | 0 | 23 | 0 | 0 | 48 | 0 | 20 | 3 | 0 |
| CN1CCN(Cc2ccc(NC(=O)Nc3ccc(N(C)c4ccnc(Nc5ccc(CS(C)(=O)=O)cc5)n4)cc3)cc2)CC1.Cl [GW827654] | 94.1 | 100 | 93.4 | 40 | 34 | 72 | 94.9 | 94.6 | 99.2 | 40 | 39 | 16 | 0 | 0 | 75 | 15 | 0 | 46 | 42 | 25 |
| Cc1cccc(Nc2nc(NCCN)ncc2C(N)=O)c1 [GSK1292139] | 89 | 3 | 90.2 | 20 | 0 | 81 | 14 | 82 | 81 | 19 | 12 | 0 | 0 | 29 | 20 | 31 | 46 | 7 | 18 | 1 |
| O=C1NC(=O)C(c2ccccc2Cl)=C1Nc1cccc(Cl)c1 [SB-342409] | 4 | 0 | 0 | 4 | 100 | 21 | 14 | 0 | 0 | 0 | 16 | 0 | 2 | 0 | 75 | 9 | 19 | 31 | 100 | 0 |
| COc1cc(Nc2nccc(N3CCC(NC(=O)Nc4ccc5c(c4)OCO5)C3)n2)cc(OC)c1OC (centres unmarked) [GSK1379766] | 79 | 0 | 81 | 0 | 19 | 62 | 0 | 25 | 44 | 36 | 0 | 0 | 1 | 18 | 22 | 2 | 5 | 0 | 10 | 5 |
| COc1cccc(-c2nc(-c3ccccc3)[nH]c2-c2ccncc2)c1 [SB-610250] | 18 | 0 | 0 | 0 | 75 | 11 | 0 | 24 | 13 | 0 | 2 | 0 | 7 | 41 | 19 | 7 | 12 | 26 | 11 | 0 |
